Measured values taken from PubChem BioAssay (NCATS).
Results filed as inconclusive are left out. Calls of active or inactive are those of the source. The call rests on the fitted dose curve; in most records, active means well fitted cell-killing curve with a large enough effect; inconclusive means small, poorly fitted or top-dose-only effect; inactive means flat fitted curve, though single readings scatter.

Assay: Cell Viability - LYMP2-010 (AID 981);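 further: cells exposed to compound for 24 hours at 37 °C; nearly all actives have a fitted effect of over 55% in size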; further: potency means the concentration at half of the fitted maximal effect; on activity, negative = cytotoxicity: on the % scale 0 is the no-effect control and ±100 the full control effect
Conditions: LYMP2-010 lymphoblastoid cell viability, qHTS; series mostly up to 92.2 µM; activity, negative = cytotoxicity: at the top concentration
In short: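 This 24 hr viability screen uses LYMP2-010 lymphoblastoid cells, quantifies ATP via luciferase luminescence, and derives AC50 from Hill fits of qHTS concentration-response data.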

Structure (SMILES)	activity, negative = cytotoxicity	Potency
CC(C)NC(C)C	-3.89% (inactive)	
CCC(C)(C)c1ccc(O)cc1	-13.1% (inactive)	
CCCC(C)(COC(N)=O)COC(N)=O	-1.76% (inactive)	
O=P1(N(CCCl)CCCl)NCCCO1 (stereo unspecified)	-6.15% (inactive)	
COP(=S)(OC)Oc1ccc(SC)c(C)c1	-6.34% (inactive)	
COC(=O)C(c1ccccc1)C1CCCCN1 (stereo unspecified)	-1.98% (inactive)	
CC(C)c1cccc(C(C)C)c1O	-8.15% (inactive)	
Clc1ccc(C(c2ccc(Cl)cc2)C(Cl)(Cl)Cl)cc1	-15% (inactive)	
C[C@]1(O)CC[C@H]2[C@@H]3CCC4=CC(=O)CC[C@]4(C)[C@@]3(F)[C@@H](O)C[C@@]21C	-6.05% (inactive)	
COc1cc(OC)c(OC)cc1C=O	7.54% (inactive)	
Nc1ccccc1	-9.28% (inactive)	
C[C@]12CCC(=O)C=C1CC[C@@H]1[C@@H]2CC[C@@]2(C)[C@H]1CC[C@]2(C)O	-11.3% (inactive)	
Oc1ccc(Cl)cc1	-18.5% (inactive)	
O=C(O)CCCc1ccc(N(CCCl)CCCl)cc1		31.6 µM (active)
C[C@]12CCC(=O)C=C1CC[C@@H]1[C@@H]2CC[C@]2(C)C(=O)CC[C@@H]12		inactive
NCCc1ccc(O)cc1	-28.1% (inactive)	
CCOC(=O)CC(SP(=S)(OC)OC)C(=O)OCC (stereo unspecified)	-22.9% (inactive)	
Nc1ccccc1C(=O)O	-13% (inactive)	

Assay: Cell Viability - LYMP2-014 (AID 983);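 further: cells exposed to compound for 24 h at 37 °C; plate controls were DMSO only for no effect and 92 µM tetraoctylammonium bromide for full effect; nearly all actives have a fitted effect of over 50% in size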
Conditions: LYMP2-014 lymphoblastoid cells, viability qHTS; series mostly up to 92.2 µM; activity change, negative = cytotoxicity: at the top concentration
In short: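 Quantitative HTS in lymphoblastoid cells: 24 hr compound exposure, then CellTiter-Glo ATP luminescence. Positive control was tetraoctylammonium bromide, 6.4pM to 92 uM.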

Structure (SMILES)	activity change, negative = cytotoxicity	outcome
CC(C)NC(C)C	9.2% (inactive)	
CCC(C)(C)c1ccc(O)cc1	-0.0682% (inactive)	
CCCC(C)(COC(N)=O)COC(N)=O	-5.33% (inactive)	
O=P1(N(CCCl)CCCl)NCCCO1 (stereo unspecified)	-4.01% (inactive)	
COP(=S)(OC)Oc1ccc(SC)c(C)c1	-6.84% (inactive)	
COC(=O)C(c1ccccc1)C1CCCCN1 (stereo unspecified)	-19.2% (inactive)	
CC(C)c1cccc(C(C)C)c1O	-7.51% (inactive)	
Clc1ccc(C(c2ccc(Cl)cc2)C(Cl)(Cl)Cl)cc1	-6.82% (inactive)	
C[C@]1(O)CC[C@H]2[C@@H]3CCC4=CC(=O)CC[C@]4(C)[C@@]3(F)[C@@H](O)C[C@@]21C	0.901% (inactive)	
COc1cc(OC)c(OC)cc1C=O	-1.03% (inactive)	
Nc1ccccc1	-3.47% (inactive)	
C[C@]12CCC(=O)C=C1CC[C@@H]1[C@@H]2CC[C@@]2(C)[C@H]1CC[C@]2(C)O	-13.6% (inactive)	
CN1C[C@H](C(=O)N[C@]2(C)O[C@@]3(O)[C@@H]4CCCN4C(=O)[C@H](Cc4ccccc4)N3C2=O)C=C2c3cccc4[nH]cc(c34)C[C@H]21	-21.4% (inactive)	
Oc1ccc(Cl)cc1	-1.18% (inactive)	
C[C@]12CCC(=O)C=C1CC[C@@H]1[C@@H]2CC[C@]2(C)C(=O)CC[C@@H]12		inactive
NCCc1ccc(O)cc1	0.307% (inactive)	
CCOC(=O)CC(SP(=S)(OC)OC)C(=O)OCC (stereo unspecified)	6.94% (inactive)	
Nc1ccccc1C(=O)O	-3.68% (inactive)	
